Each structure is given as a SMILES string. Among all 100,000 compounds or so, about 770 (0.77%) were called active. The sample holds actives, similar compounds and a random draw of the others, so the mix is not that of the screen. Rule as the data show it: active = inhibition above about 50%; inactive = the rest.

The test addresses Gag-Pol polyprotein (Human immunodeficiency virus type 1 group M subtype B (isolate HXB2)) (UniProt P04585). The test is described as follows: RNase H inhibition, HIV 1 Gag Pol polyprotein, FRET biochemical assay, screening (AID 372). The settings on record: HIV-1 RT RNase H, FRET RNA/DNA substrate fluorescence; at 10 µM; hits give high values.
In the case of `CC(=O)/C(=C1\NC(C)(C)Cc2ccccc21)c1ccccc1`, the inhibition was 3% (inactive).
In the case of `COc1ccccc1NC(=O)C(=O)NCc1ccc(C)cc1`, the inhibition is 57% (active).
For `Cc1csc(NC(=O)C2CC3CCC2C3)n1` (centres undefined) the value was 4% (inactive).
Next, `Cc1cc(-c2ccc(/C=C3/C(=O)NC(=O)N(Cc4ccco4)C3=O)o2)ccc1Br`: 58% (active); `N#CC(C#N)=Cc1cn(-c2ccccc2)nc1-c1cc2ccccc2oc1=O`: 56% (active).
As for `O=C1NC(=O)N(c2cccc(F)c2)C(=O)/C1=C/c1cccn1-c1ccccc1`, the inhibition was 24% (inactive).
Next, `O=C(Cc1csc(-c2ccccc2)n1)Nc1nccs1`: 0% (inactive).
Next, `O=C(CCN1C(=O)c2ccccc2C1=O)N1CCN(C/C=C/c2ccccc2)CC1`: 5% (inactive).
Next, `COC(=O)c1sccc1NS(=O)(=O)c1cc(Cl)ccc1Cl`: 35% (inactive); `COc1cc(/C=C(\C#N)c2nc3ccccc3s2)cc(OC)c1O`: 54% (active).
In the case of `Cc1ccc2nc(-c3ccc(NC(=S)NC(=O)c4cccc(F)c4)cc3)sc2c1`, the inhibition is 56% (active).
For `CC(=O)Nc1ccc(C(=O)Nc2ccc(Cl)cc2Cl)cc1`, the inhibition is 0% (inactive).
For the molecule `COc1cc([N+](=O)[O-])ccc1NC(=O)c1cc(Cl)ccc1Cl`, the inhibition is 22% (inactive).
Next, `S=C(NCCC(c1ccccc1)c1ccccc1)Nc1ccc(Cl)cc1Cl`: 12% (inactive); `Cc1c(C(=O)O)cccc1-n1c(C)ccc1C`: 58% (active); `Cc1c(Cl)cccc1-c1ccc(C(=O)Nc2ccc3oc(-c4cccnc4)nc3c2)o1`: 42% (inactive).
For `O=C1C(Cl)=C(Cl)C(=O)N1c1cccc(C(F)(F)F)c1` the value was 6% (inactive).
For `COc1ccc2oc(=O)c(-c3csc(Nc4ccccc4Br)n3)cc2c1`, the inhibition was 8% (inactive).
Turning to `Cc1cccc(/C=N/NC(=O)c2cc(O)cc(O)c2)c1`, the inhibition is 0% (inactive).
Turning to `COc1cc2ccccc2cc1C(=O)Nc1ccc(Cl)c(Cl)c1`, the inhibition is 24% (inactive).
`Cc1cc(/C=N/NC(N)=S)c(C)n1-c1cccc([N+](=O)[O-])c1`: the inhibition is 52% (active).
With `O=C(N/N=C/c1ccc([N+](=O)[O-])cc1)c1ccccn1`, the inhibition is 7% (inactive).
With `COc1ccc(NC(=O)C(=O)NCc2ccccn2)cc1`, the inhibition is 8% (inactive).
With `Cc1ccc(-n2nc3cc(C)c(NC(=O)c4ccccc4[N+](=O)[O-])cc3n2)cc1`, the inhibition is 15% (inactive).
Next, `COC(=O)c1ccc(NC(=O)Cc2ccc(OC)cc2)cc1`: 1% (inactive); `COc1ccc2c(c1)N(C(=O)c1ccc(C(C)(C)C)cc1)C(C)(C)c1ssc(=S)c1-2`: 15% (inactive); `COc1ccc(Cc2nc3ccccc3c(=O)n2/N=C/c2cccs2)cc1OC`: 23% (inactive).
For the molecule `CCSc1nc2c(C)c(O)c(C)cc2[nH]1`, the inhibition was 0% (inactive).
For `CNC(=S)N/N=C/c1cccc(OCc2ccccc2F)c1`, the inhibition was 52% (active).
Take `COc1ccc(N2C(=O)/C(=C/c3cccn3-c3ccccc3)C(=O)NC2=S)cc1`: the inhibition is 54% (active).
For `Oc1ccccc1/C=N/n1c(-c2ccccc2)n[nH]c1=S` the value was 11% (inactive); for `Cc1ccc(-c2cc(C(=O)N/N=C/c3ccc([N+](=O)[O-])cc3)[nH]n2)cc1`, 24% (inactive); for `Cc1nc2cc(-c3ccc(I)cc3)[nH]n2c(=O)c1C`, 0% (inactive).
For `O=C(N/N=C/c1ccc(Cl)cc1Cl)c1ccc(O)c(O)c1` the value was 57% (active); for `CCOc1ccc(-n2sc3c(c2=S)-c2cc(C)ccc2N(Cc2ccccc2)C3(C)C)cc1`, 32% (inactive); for `Cc1ccc(NC(=O)C(C(C)C)N2C(=O)c3ccccc3C2=O)c(C)c1` (centres undefined), 12% (inactive).
In the case of `O=C1N=c2ccccc2=C1c1sc(=S)n(-c2ccc(F)cc2)c1O`, the inhibition is 12% (inactive).
Next, `O=[N+]([O-])c1ccc(NC(=S)Nc2ccccc2)c(O)c1`: 2% (inactive).
For `Cc1sc(NC(=O)c2ccc(F)cc2)c(C(N)=O)c1C` the value was 8% (inactive); for `COc1cc(CN2CCN(C3CCCC(C)C3)CC2)cc(OC)c1OC` (centres undefined), 7% (inactive); for `CCN(CC)CCCCCOc1cc(C)cc(C)c1`, 17% (inactive).
For `CCOC(=O)COc1ccc(/C=C2\C(=O)NC(=S)N(c3ccc(OCC)cc3)C2=O)cc1OC` the value was 9% (inactive); for `COc1ccc(C(NC(=O)c2ccco2)c2ccc(OC)c(OC)c2)cc1` (centres undefined), 23% (inactive).
Regarding `O=C(O/N=C/c1ccc([N+](=O)[O-])cc1)c1cccs1`, the inhibition was 1% (inactive).
Consider `O=C(COc1ccccc1[N+](=O)[O-])Nc1ccc2oc(-c3cccc4ccccc34)nc2c1`, for which the inhibition is 13% (inactive).
Take `COc1cc(NC(=O)C(F)(F)F)c(Cl)cc1NC(=O)c1ccccc1`: the inhibition is 0% (inactive).
Next, `O=C(NNc1ccc(F)cc1)C(O)(c1ccccc1)c1ccccc1`: 2% (inactive); `O=C1NC(=O)N(c2ccc(Cl)cc2)C(=O)/C1=C/c1cccn1-c1ccccc1`: 12% (inactive).
On to `Cc1cccc(N2CCN(C(=O)c3ccc(Br)cc3)CC2)c1C`, for which the inhibition is 18% (inactive).
Take `COc1cc(/C=N/n2c(-c3ccc(C)cc3)n[nH]c2=S)ccc1O`: the inhibition was 8% (inactive).
Next, `Cc1ccc2c(c1)N(C(=O)c1ccccc1Br)C(C)(C)c1ssc(=S)c1-2`: 33% (inactive); `C=CCN1C(=O)/C(=C\c2ccc(-c3ccc(Br)cc3)o2)C(=O)NC1=S`: 32% (inactive).
Turning to `Nc1c(S(=O)(=O)O)cc(S(=O)(=O)O)c2cccc(O)c12`, the inhibition was 23% (inactive).
Next, `CCOc1ccc(-n2nc3ccc(NC(=O)c4ccc(C)c([N+](=O)[O-])c4)cc3n2)cc1`: 17% (inactive).
Next, `COc1ccc(C(=O)Nc2ccc3oc(-c4ccccc4)nc3c2)cc1Cl`: 4% (inactive).
Next, `CCOC(=O)COc1c(Cl)cc(/C=C2\C(=O)NC(=O)N(c3ccc(F)cc3)C2=O)cc1Cl`: 2% (inactive).
For the molecule `CCOC(=O)c1sc(NC(=O)c2cc(Cl)ccc2OC)c(C(N)=O)c1C`, the inhibition is 2% (inactive).
For `O=C(CCSc1nc2ccccc2s1)Nc1ccccc1C(F)(F)F` the value was 13% (inactive).
For `O=C(NC(=S)Nc1ccc2oc(-c3cc(Cl)ccc3Cl)nc2c1)c1cccc(F)c1` the value was 18% (inactive); for `CC1=NN(c2ccc(S(N)(=O)=O)cc2)C(=O)/C1=C\c1ccc(-c2ccc(Br)cc2)o1`, 59% (active); for `Cc1ccc(C(=O)NCc2ccco2)cc1`, 0% (inactive).
Next, `O=C(NC(=S)Nc1ccc2oc(-c3ccc(F)cc3)nc2c1)c1ccc(Cl)cc1`: 0% (inactive).
Turning to `CCOc1ccccc1N=C1C(=O)Nc2ccc([N+](=O)[O-])cc21`, the inhibition was 2% (inactive).
For `COc1cc(N/C=C(/C#N)c2nc(-c3ccc(OC)c(OC)c3)cs2)c(OC)cc1Cl` the value was 48% (inactive).

One may read the inhibition as the drop in the measured response relative to a control, in per cent.
